Among the data in PubChem BioAssay are composite z-score and composite Z-score values, retold here.

Structures are written as SMILES. Activity calls are given as the source filed them.

One experiment has as its target Albumin (Bos taurus) (UniProt P02769). As to the kind of experiment: compounds binding labelled BSA control protein – biochemical, small-molecule microarray, Alexa647 label, 635/667 nm fluorescence, artefact control for SMM control protein annotation, profiling panel (AID 1118).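 Note: score merges 667 nm emission intensity and signal-to-noise per printed compound spot.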 To be noted: BSA-A647 binding, fluorescence 635 nm, higher = more signal.
The nature of experiment [1]: probe aXIP binding to arrayed compounds – biochemical, NeuroSMM set, 635/667 nm fluorescence, primary screen (AID 1119).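 Note: probe is the protein aXip251-270 applied at 1 µg/mL to compound-printed slides; binding of probe to printed compounds measured as 667 nm fluorescence plus signal to noise.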 As to conditions: small-molecule microarray, higher = more signal, called active from +8 up or from −8 down.
Experiment [2] can be described thus: probe aNOTCH3 binding on compound microarray – biochemical, small-molecule microarray, 635/667 nm fluorescence, primary screen (AID 1120).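 Note: probe is a biotin-tagged antibody raised against NOTCH3 rather than NOTCH3 protein; score merges spot fluorescence near 667 nm with spot signal to noise.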 To be noted: higher = more signal.
A short description of experiment [3]: probe aNOTCH2 binding on compound microarray – biochemical, small-molecule microarray, 635/667 nm fluorescence, primary screen (AID 1121).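 Note: score merges feature fluorescence read at 667 nm with its signal to noise.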 To be noted: higher = more signal.
Experiment [4] concerns the target Carbonic anhydrase 2 (Homo sapiens) (UniProt P00918). The experiment can be described thus: compounds binding carbonic anhydrase 2 – biochemical, small-molecule microarray, Alexa647-labelled CAII, profiling panel (AID 1122). As to conditions: CAII-A647 binding fluorescence, higher = more signal.
Experiment [5] can be described thus: COS7 lysate on small-molecule microarray, probe aHis, 635 nm (AID 1123).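 Note: z-score combines 667nm fluorescence intensity with signal-to-noise per printed compound spot.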 To be noted: COS7 cell lysate, fluorescence, higher = more signal.
Experiment [6] can be described thus: probe aLAP1 signal on lysate-treated microarray – cell lysate, small-molecule microarray, COS7 lysate, primary screen (AID 1124).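 Note: lysate comes from COS7 cells expressing LAP1 and is applied at 0.3 µg/mL; score merges spot fluorescence near 667 nm with signal-to-noise over triplicate slides.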 As to conditions: probe aLAP1, fluorescence, higher = more signal.
The next experiment deals with Sam68 (KHDRBS1). The experiment can be described thus: compounds binding KHDRBS1 protein – biochemical, small-molecule microarray, 635 nm fluorescence, primary screen (AID 1125).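 Note: score merges 667 nm channel intensity with signal to noise over triplicate slides.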 To be noted: higher = more signal.
The subject of experiment [7] is Chordin-like protein 2 (CHRDL2). The experiment can be described thus: compounds binding chordin-like 2 – biochemical, small-molecule microarray, 635 nm fluorescence, primary screen (AID 1126).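 Note: printed compound slides probed with Chrdl2 protein at 4 µg/mL for 1 h at 4 C; score merges 667 nm emission intensity with signal to noise over three replicate slides.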 As to conditions: fluorescence 635 nm, higher = more signal.
The target of experiment [8] is Concanavalin-A (Canavalia ensiformis) (UniProt P02866). The experiment can be described thus: compounds binding concanavalin A lectin – biochemical, small-molecule microarray, Alexa647 label, 635 nm, artefact control for SMM control protein annotation, primary screen (AID 1127).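 Note: z combines 667 nm emission intensity with signal-to-noise across three replicate slides.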 To be noted: ConA-A647 binding fluorescence, higher = more signal.
Sequence of Concanavalin-A (Canavalia ensiformis) (P02866 whole entry, looked up): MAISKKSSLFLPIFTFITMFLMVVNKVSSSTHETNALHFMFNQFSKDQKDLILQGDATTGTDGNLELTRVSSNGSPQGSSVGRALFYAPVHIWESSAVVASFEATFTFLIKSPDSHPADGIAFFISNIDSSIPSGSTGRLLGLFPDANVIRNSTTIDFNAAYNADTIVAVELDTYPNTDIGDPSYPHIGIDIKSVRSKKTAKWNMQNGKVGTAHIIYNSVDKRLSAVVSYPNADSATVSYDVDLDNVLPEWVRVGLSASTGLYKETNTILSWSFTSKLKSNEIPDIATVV

Sequence of Albumin (Bos taurus) (P02769 whole entry, looked up): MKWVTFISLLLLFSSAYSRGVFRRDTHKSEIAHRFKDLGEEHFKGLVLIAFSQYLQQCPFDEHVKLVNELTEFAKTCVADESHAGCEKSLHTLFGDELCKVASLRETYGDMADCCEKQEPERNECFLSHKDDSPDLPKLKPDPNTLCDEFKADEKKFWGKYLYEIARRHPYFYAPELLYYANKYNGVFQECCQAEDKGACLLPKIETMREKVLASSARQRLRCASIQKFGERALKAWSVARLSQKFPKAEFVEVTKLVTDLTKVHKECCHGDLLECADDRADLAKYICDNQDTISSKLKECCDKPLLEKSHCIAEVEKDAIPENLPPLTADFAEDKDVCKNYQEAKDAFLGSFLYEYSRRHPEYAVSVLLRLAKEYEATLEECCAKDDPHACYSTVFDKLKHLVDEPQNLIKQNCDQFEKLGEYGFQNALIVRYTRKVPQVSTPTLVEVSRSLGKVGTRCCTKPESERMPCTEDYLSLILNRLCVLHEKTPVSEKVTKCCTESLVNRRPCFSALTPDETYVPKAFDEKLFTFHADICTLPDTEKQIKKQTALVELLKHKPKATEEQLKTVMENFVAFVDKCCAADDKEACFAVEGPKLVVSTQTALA

For `C=C(CCCC)C(=O)CC[C@H](OC(=O)c1cccnc1)c1ccccc1OCCO`, the composite z-score is 0.287 with Albumin (Bos taurus); -0.0345 in [2]; -0.161 in experiment [3]; 0.268 in experiment [4]; 0.232 in experiment [5]; 0.259 in experiment [6]. For the same compound, the composite z-score is -0.546 in the experiment on Sam68 (KHDRBS1), 0.335 in [7] and 0.277 in [8]. Besides, in experiment [1], the composite Z-score is 1.71 (inactive).
For the compound `COc1ccc([Si](C)(C)[C@H]2[C@H](CC(=O)N3CCC[C@H]3CO)O[C@@]3(C(=O)N(Cc4cccc(N5C(=O)c6cccc7cccc5c67)c4)c4ccccc43)[C@@H]2C)cc1`, the composite z-score with Albumin (Bos taurus) was 0.416; in [2], 0.143; in experiment [3], -0.0745; in [4], 0.346; in experiment [5], 1.53; in [6] it was 0.0595. The composite z-score worked out at 1.04 in the experiment with Sam68 (KHDRBS1), 0.956 in experiment [7] and 1.1 in experiment [8]. Further, the composite Z-score in [1] is 0.488 (inactive).
Turning to `COc1cc2c(cc1OC)CN(C(=O)[C@H]1[C@@H]3C(=O)O[C@@H](c4ccccc4)[C@@H](c4ccccc4)N3[C@@H](c3ccc(O)cc3)[C@]13C(=O)Nc1ccc(C#CC4=CCCCC4)cc13)CC2`, the composite z-score with Albumin (Bos taurus) was 0.672; in experiment [2], 0.533; in experiment [3], -0.0411; in [4] it was 0.561; in experiment [5], 1.74; in [6] it was 0.969. Moreover, the composite z-score worked out at 1.31 with Sam68 (KHDRBS1), 0.575 in experiment [7] and 1.14 in experiment [8]. Further, the composite Z-score in experiment [1] was 0.721 (inactive).
Consider `CN(C)C(=O)[C@@]1(Cc2ccccc2CN=[N+]=[N-])N=C(c2ccc(OCCCO)cc2)O[C@H]1c1ccccc1`, for which the composite z-score with Albumin (Bos taurus) worked out at 0.722; in [2], 0.103; in experiment [3], 0.112; in [4] it was 0.277; in [5], 2.69; in [6], 0.624. The composite z-score was 1.28 in the experiment with Sam68 (KHDRBS1), -0.285 in experiment [7] and 0.749 in experiment [8]. In addition, the composite Z-score in [1] was -0.797 (inactive).
Turning to `CCCCCN1CC=CC23O[C@@H]4/C=C\CCCOC(=O)C4[C@H]2C(=O)N(C(CO)C(C)C)[C@@H]3C1=O` (stereo not given in full), the composite z-score in the experiment with Albumin (Bos taurus) is 1; in experiment [2], -0.139; in experiment [3] it was -0.14; in experiment [4], 0.819; in experiment [5], -0.168; in experiment [6] it was -0.12. Also, the composite z-score is -0.656 in the experiment with Sam68 (KHDRBS1), -0.718 in experiment [7] and -0.574 in experiment [8]. The composite Z-score in experiment [1] was 0.586 (inactive).
Turning to `COC(=O)c1c(CC[C@@H](CO)NC(=O)N2CCC[C@H]2Cn2cc(-c3ccccn3)nn2)oc(C(C)=O)c1C(=O)OC`, the composite z-score was 0.453 with Albumin (Bos taurus); -0.118 in [2]; -0.171 in [3]; 0.428 in [4]; 0.043 in experiment [5]; 0.274 in experiment [6]. Moreover, the composite z-score in the experiment on Sam68 (KHDRBS1) is 0.882; in experiment [7] it was -0.394; in [8], 0.419. In [1], the composite Z-score is 0.294 (inactive).
Consider `CN1C(=O)C2C=CC(C(O)C3CC=CCC3)N(NC(=O)OC(C)(C)C)C2C1=O` (stereo not given), for which the composite z-score with Albumin (Bos taurus) was 1.03; in experiment [2], 0.178; in experiment [3], -0.121; in [4], 0.713; in experiment [5] it was 3.19; in experiment [6], 0.532. Also, the composite z-score was found to be 1.32 with Sam68 (KHDRBS1), 0.547 in [7] and 0.627 in experiment [8]. Moreover, the composite Z-score in experiment [1] is 3.41 (inactive).
Consider `O=C1NC(=O)C2C1C=CC(C(O)C(c1ccccc1)c1ccccc1)N2Nc1ccc(Cl)cc1Cl` (stereo not given), for which the composite z-score with Albumin (Bos taurus) was 0.766; in experiment [2] it was 0.263; in experiment [3] it was 0.0409; in [4], 0.584; in experiment [5], 1.84; in experiment [6] it was 0.0766. Further, the composite z-score in the experiment on Sam68 (KHDRBS1) was 0.993; in experiment [7], -0.483; in [8], 0.788. Further, the composite Z-score in experiment [1] was -0.713 (inactive).
Turning to `O=C(NCc1ccccc1)[C@@H]1c2ccccc2C(=O)N(CC23CC4CC(CC(C4)C2)C3)[C@H]1c1ccc(CO)cc1`, the composite z-score with Albumin (Bos taurus) was 0.438; in [2], -0.274; in [3] it was -0.265; in experiment [4], 0.467; in [5] it was 0.813; in experiment [6], 1.17. Further, the figures for the composite z-score (in the experiment with Sam68 (KHDRBS1); in [7]; in experiment [8]) were 1.28, 0.452 and 1.1, respectively. Further, the composite Z-score in experiment [1] was 1.23 (inactive).
As to `CCOC(=O)C[C@H]1[C@H](OC(=O)Cc2ccc3c(c2)OCO3)[C@@H](NC(=O)c2ccc(-c3ccccc3)cc2)c2cc(OCCCO)ccc2N1C(=O)c1ccc2ccccc2n1`, the composite z-score in the experiment with Albumin (Bos taurus) is 0.238; in experiment [2] it was -0.112; in experiment [3] it was -0.182; in [4] it was 0.0289; in experiment [5], 0.1; in [6], 0.0968. Also, the composite z-score in the experiment on Sam68 (KHDRBS1) is 0.202; in [7], 0.415; in experiment [8], 0.643. Moreover, in experiment [1], the composite Z-score was -0.549 (inactive).
As for `O=C1[C@H]2C=C(Br)[C@H](C[C@@H]2OCCCCO)[C@@]12CO2`, the composite z-score with Albumin (Bos taurus) is 0.0664; in experiment [2], -0.0918; in experiment [3] it was -0.162; in experiment [4], -0.191; in experiment [5] it was -0.574; in experiment [6], 0.102. The composite z-score in the experiment with Sam68 (KHDRBS1) was -0.264; in [7] it was 0.483; in experiment [8], -0.0118. Also, the composite Z-score in experiment [1] is 0.572 (inactive).
With `[N-]=[N+]=Nc1ccccc1C[C@]1(C(=O)NCC(O)CO)N=C(c2ccc(OCCCO)cc2)O[C@H]1c1ccccc1N=[N+]=[N-]` (stereo not given in full), the composite z-score with Albumin (Bos taurus) was 0.376; in experiment [2], 0.0151; in experiment [3], 0.0809; in experiment [4], 0.391; in experiment [5], 1.69; in [6], -0.352. Moreover, the results for the composite z-score (in the experiment with Sam68 (KHDRBS1); in [7]; in experiment [8]) were 0.431, -0.424 and -0.899, respectively. The composite Z-score in [1] is 0.045 (inactive).
As for `CC(=O)n1cc(C(O)C2C=CC3C(=O)N(C)C(=O)C3N2Nc2ccccc2)c2ccccc21` (stereo not given), the composite z-score was 0.712 with Albumin (Bos taurus); 0.235 in experiment [2]; 0.027 in [3]; 0.562 in [4]; 1.84 in [5]; -0.0989 in [6]. In addition, the composite z-score with Sam68 (KHDRBS1) was found to be 1.11; in experiment [7] it was 1.25; in [8] it was 0.897. In [1], the composite Z-score is -0.803 (inactive).
In the case of `C=C[C@H](COC(C)=O)N(C(=O)OC(C)(C)C)S(=O)(=O)c1ccc(Br)cc1`, the composite z-score was -0.19 in the experiment with Albumin (Bos taurus); 0.704 in experiment [2]; 0.463 in experiment [3]; 0.162 in [4]; 0.216 in [5]; 0.0842 in experiment [6]. Also, the composite z-score in the experiment on Sam68 (KHDRBS1) came to 0.355; in experiment [7], 0.55; in experiment [8], 0.193. In [1], the composite Z-score is -0.526 (inactive).
Take `O=C1c2ccccc2[C@](Cc2ccccc2I)(C(=O)NC2CC2)[C@H](c2ccc(CO)cc2)N1Cc1ccccc1`: the composite z-score is -0.213 with Albumin (Bos taurus); -0.0055 in experiment [2]; -0.0495 in experiment [3]; 0.711 in [4]; 1.7 in experiment [5]; 0.478 in experiment [6]. Besides, the composite z-score is 0.512 with Sam68 (KHDRBS1), -0.0374 in [7] and 0.894 in experiment [8]. In experiment [1], the composite Z-score was 0.476 (inactive).
Take `COCCOC(=O)N1C(=O)[C@@]2(c3cc(C#CC4=CCCCC4)ccc31)[C@H](C(N)=O)[C@H]1C(=O)O[C@H](c3ccccc3)[C@H](c3ccccc3)N1[C@@H]2c1ccc(OCCO)cc1`: the composite z-score with Albumin (Bos taurus) was 0.588; in [2] it was -0.315; in experiment [3] it was -0.259; in experiment [4], 0.348; in experiment [5] it was 0.763; in [6], 0.481. For the same compound, the composite z-score with Sam68 (KHDRBS1) was determined as 1.3; in experiment [7], 0.0151; in [8] it was 0.459. Besides, the composite Z-score in [1] was 0.362 (inactive).
